# Source: PubChem BioAssay (several laboratories)
# GDH-TPI inh: GDH-TPI coupled enzyme inhibition counter-screen; GDH-TPI coupled enzyme counterscreen, NADH absorbance; inhibition, % at 4.8 µM; 360,000 tested, 1.2% active; in the data active = inhibition above about 30%;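 also: 0% = DMSO wells and 100% = wells lacking the enzyme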
# BoNT-A LC inh2: inhibitors of Botulinum neurotoxin A light chain protease; multiplex microsphere protease substrate cleavage, flow cytometry; inhibition, % at 10 µM; 360,000 tested, 0.17% active; also: plate controls were buffer without enzyme for full effect and enzyme alone for no effect
# BoNT F protease: inhibitors of Botulinum neurotoxin F light chain protease. Multiplex microsphere protease cleavage assay, flow cytometry. inhibition, % at 10 µM. 360,000 tested, 0.22% active. AID 588497; in the data active = inhibition above about 35%, passing the limit was not always enough; inconclusive = no clear call, values can overlap the other calls; also: plate controls were buffer without enzyme for full effect and enzyme alone for no effect
# Mtb FBA inh: inhibits M. tuberculosis FBA enzyme; P9WQA3; purified M. tuberculosis FBA, fluorescence read-out; inhibition, % at 1 µM; 360,000 tested, 2.3% active; AID 588726; in the data active = inhibition above about 27%;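 also: 0% = vehicle and 100% = reference inhibitor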
# Target sequence (P9WQA3 whole entry, looked up): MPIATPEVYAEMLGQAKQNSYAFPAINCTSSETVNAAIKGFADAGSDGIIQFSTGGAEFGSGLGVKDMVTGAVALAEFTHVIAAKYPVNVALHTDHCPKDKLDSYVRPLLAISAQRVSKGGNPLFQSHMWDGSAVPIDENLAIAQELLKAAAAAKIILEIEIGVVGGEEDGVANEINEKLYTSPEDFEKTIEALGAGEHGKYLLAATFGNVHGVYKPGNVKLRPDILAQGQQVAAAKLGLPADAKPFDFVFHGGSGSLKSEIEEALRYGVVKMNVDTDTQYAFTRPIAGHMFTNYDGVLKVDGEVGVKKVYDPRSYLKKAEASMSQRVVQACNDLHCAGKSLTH
# Autofluor counter: flagged as autofluorescent in microsphere protease counterscreen; compound autofluorescence counterscreen, microsphere flow cytometry; stronger effect = higher value; fluorescence intensity (no concentration beside the values); 360,000 tested, 3.1% active; AID 624483; in the data active = fluorescence intensity above about 16000; inconclusive = no clear call, values can overlap the other calls
# Anthrax LF inh2: anthrax lethal factor protease inhibition | P15917 | multiplex microsphere protease cleavage assay, LF | inhibition, % at 10 µM | 360,000 tested, 0.12% active | AID 588501; also: plate controls were buffer without enzyme for full effect and enzyme alone for no effect
# * = called active by the depositor; ? = inconclusive; . = no result shown; + = active, no number. Hits are enriched below; roughly 6.6% of the tested compounds scored in any of these assays. Rule as the data show it, unless noted: active = inhibition above about 30%; inconclusive = no clear call, values can overlap the other calls; inactive = below that.
SMILES,GDH-TPI inh,BoNT-A LC inh2,BoNT F protease,Mtb FBA inh,Autofluor counter,Anthrax LF inh2
O=C(O)c1ccc(NS(=O)(=O)c2cccc(C(=O)Nc3ccccc3[N+](=O)[O-])c2)cc1,-1,-6,-10,-2,4368,-8
Cc1ccc2[nH]cc(CCNC(=O)C3CCCO3)c2c1 (configuration not stated),-6,1,-2,-1,3550,-5
COc1ccccc1OCCCn1c(=O)oc2ccccc21,-6,1,2,0,4383,-1
O=C1NC(=S)N/C1=C\C=C\c1ccccc1,33*,0,-6,1,6547,0
Nc1nc(CSc2ncn(-c3ccccc3)n2)cs1,5,4,5,4,22447*,1
Cc1cc(C(=O)NCCCN2CCCC2=O)no1,7,?,-12,-1,26454*,-4
CSc1ccc(CN2CCC(n3nccc3NC(=O)C3CCOC3)CC2)cc1 (configuration not stated),8,1,6,1,5635,-1
Cc1cc(NCCCN(C)C)n2nc(-c3cccs3)cc2n1,-1,0,-5,25,2531,-1
CC(C)(C)NC(=O)C12CCC(C)(c3nc4ccccc4nc31)C2(C)C (configuration not stated),6,3,3,3,22617*,-1
CCCn1nc(C(=O)Oc2ccc3c(C)cc(=O)oc3c2)c2ccccc2c1=O,6,-3,-21,+,7940,-6
CCc1ccccc1NC(=O)CC1S/C(=N\c2nccs2)N(CC)C1=O (configuration not stated),13,-2,0,2,17187*,-1
Cc1c(C=O)c2ccccn2c1C(=O)c1ccc(F)cc1,33*,-1,32,-2,3783,7
Cc1cc(O)cc(O)c1C=NCc1ccco1,33*,-1,1,2,2036,0
O=C(CCCl)Nc1cc(SCCO)cc([N+](=O)[O-])c1,-1,-1,-2,-1,20902*,-2
CSCCC1NC(=O)N(CC(=O)Nc2ccc3c(c2)OCCO3)C1=O (configuration not stated),11,0,-5,2,3078,-7
COc1ccc(C(=O)OCn2nnc3ccccc3c2=O)cc1,-12,-1,-1,-1,6246,0
O=C(Oc1c(-c2ccccc2)c(=O)n2c3c(cccc13)CC2)c1ccccc1,-2,-11,-38,1,4779,-10
CC1CCCC12NC(=O)NC2=O (configuration not stated),-2,-1,3,0,4171,-4
CC(C)CNC(=O)COC(=O)c1c2c(nc3ccccc13)/C(=C/c1cccs1)CC2,9,31*,18,1,8338,24
COc1ccc(O)c(C(=O)C2c3ccccc3C(=O)N2c2ccc(C)cc2)c1 (configuration not stated),9,2,?,0,4615,16
Cc1ccc(OC(=O)c2ccncc2)c(C)c1,-13,0,47*,-6,3621,-13
COCc1cc(C)nc(SC)c1C#N,9,0,0,1,3456,-5
O=C(OC1CC2CC1[C@H]1CCCCN1C2=O)N1CCC(c2ccccc2)CC1 (some centres not stated),.,0,-6,.,4300,-1
COc1ccc(NC(=O)C2C3C=CC(C3)C2C(=O)NCc2ccco2)cc1 (configuration not stated),9,-1,-1,-2,16864*,0
CC(C)C(=O)N1CCC1(C)C(=O)Nc1ccc2[nH]ccc2c1 (configuration not stated),4,0,-5,0,3863,2
SMILES,GDH-TPI inh,BoNT-A LC inh2,BoNT F protease,Mtb FBA inh,Autofluor counter,Anthrax LF inh2
Cc1cc(Nc2ccccc2Cl)c2ccccc2n1,37*,0,?,0,3422,-6
O=[N+]([O-])c1ccc(O)c(C=NNc2ccc(S(=O)(=O)O)cc2)c1,52*,0,8,-9,3704,-6
CCC(C)c1ccccc1NC(=O)COC(=O)c1ccc(C)c(NC(=O)c2ccco2)c1 (configuration not stated),-10,0,0,0,21016*,0
Cc1nc2c(C(=O)NCCc3ccccc3)c[nH]n2c(=O)c1Cl,14,4,5,22,21299*,-8
CCc1ccc(C2=NN(CCC(=O)NCc3cccs3)C(=O)CC2)cc1,-6,1,-2,0,4508,-1
CCc1ccc(-c2nc(CN3CCCC(C(=O)NCCc4ccc(OC)c(OC)c4)C3)c(C)o2)cc1 (configuration not stated),9,?,2,1,21829*,-6
CCOC(=O)c1ccc(N2C(=O)CC(N3CCCC(C)C3)C2=O)cc1 (configuration not stated),11,-5,-8,4,25079*,-1
COc1ccc(-c2nc(C#N)c(N3CCCCCC3)o2)cc1OC,31*,-2,-7,+,10341,-4
O=C(Cc1ccc(Br)cc1)N/N=C/c1ccc(-c2cccc(C(=O)O)c2)o1,62*,0,-2,7,4958,-5
CC(C)(C)OC(=O)N[C@@H](Cc1ccccc1)C(=O)N1CCC(C(=O)N[C@@H](Cc2c[nH]c3ccccc23)C(=O)O)CC1,0,4,5,3,2936,3
CCn1ncc(C2=NOC(C(=O)Nc3cccc(O)c3)C2)c1C (configuration not stated),-2,-1,-3,0,4419,0
CCN1CCN(C(=O)CCc2ccc(S(=O)(=O)NCCc3ccccc3)cc2)CC1,-4,-1,-7,-1,4884,-1
O=C(O)CCC(=O)NNC(=O)CCC1CCCCC1,1,-1,1,2,2042,2
CCOc1ccccc1Nc1ccc(C(=O)O)cc1N,14,-2,-10,22,3629,12
O=C1NC(c2ccc(Cl)c([N+](=O)[O-])c2)Nc2ccccc21 (configuration not stated),3,0,-2,-1,4302,2
O=C1C=C(c2cccc(CO)c2)C[C@@H](c2ccc(Cl)cc2)C1,8,-1,-13,1,4222,7
Cc1ccc(N(C)S(=O)(=O)c2cccc(C(=O)Oc3ccc4c(C)cc(=O)oc4c3)c2)cc1,2,-1,-1,131*,2684,-2
O=C(COC(=O)c1ccc2ccccc2n1)Nc1ncc(C(F)(F)F)cc1Cl,20,-1,2,3,22793*,3
Cc1ccc(NC(=O)C(Cc2ccccc2)NC(=O)c2ccco2)cc1 (configuration not stated),-1,?,-1,-5,23460*,-1
CCOc1cccc(C(=O)Nc2ccc(S(=O)(=O)Nc3cc(C)on3)cc2)c1,0,0,4,1,5872,-1
Cc1oc2c(C)c3oc(=O)c(CCC(=O)N4C[C@H]5C[C@@H](C4)c4cccc(=O)n4C5)c(C)c3cc2c1C,6,0,-2,4,5338,0
